Measured values reported in the supplement of paper PMC7156485.

These compounds were tested on TDF (assay: cell number relative to DMSO (% of DMSO); higher = more cells (less growth inhibition / toxicity)). Settings: concentration: 10 µM; 24 h.
In short: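 H1.0 nuclear intensity or cell number is stated as percent of the plate control, based on the median of replicates, and HCC1569 values were smoothed for positional effects. These came from HCC1569 and TDF cells treated with compounds at 10 µM for 24 h at 37 °C in triplicate, then fixed in 3.7% formaldehyde and stained with a rabbit anti-H1.0 antibody, an AlexaFluor 647 secondary and DAPI.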
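Also: TDF denotes transformed human dermal fibroblasts of mesenchymal origin.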

SMILES	cell number
Br.CN1CCc2c(cc(O)c(O)c2Cl)C(c2cccc(Cl)c2)C1 (stereo unspecified)	81.1
COc1cc(OC)cc(C(CNc2ncnc3c2ncn3C2OC(CO)C(O)C2O)c2ccccc2C)c1 (stereo unspecified)	103
NS(=O)(=O)c1ccc(-n2nc(C(F)(F)F)cc2-c2ccc(Cl)cc2)cc1	104
COC1C(OC(=O)c2ccc(C)[nH]2)C(O)C(Oc2ccc3c(O)c(NC(=O)c4c[nH]c(C(=O)Nc5c(O)c6ccc(OC7OC(C)(C)C(OC)C(OC(=O)c8ccc(C)[nH]8)C7O)c(C)c6oc5=O)c4C)c(=O)oc3c2C)OC1(C)C (stereo unspecified) [Coumermycin A1]	100
COc1cc2c(c(OC)c1OC)-c1c(cc(OC)c(OC)c1OC)CC(C)C(C)C2 (stereo not drawn) [R(+)-Schisandrin A]	103
Cc1c(CC(C)(C)C(=O)O)n(Cc2ccc(Cl)cc2)c2ccc(F)cc12	86.5
O=C(CCc1ccc(O)cc1)c1c(O)cc(O)cc1OC1OC(CO)C(O)C(O)C1O (stereo unspecified) [Phlorizine]	99.3
NNCCc1ccccc1.O=S(=O)(O)O [Phenelzine sulfate]	102
O=C(O)Cc1ccc(O)c(O)c1 [3,4-Dihydroxyphenylacetic acid]	102
CCC1OC(=O)C(C)C(OC2CC(C)(OC)C(O)C(C)O2)C(C)C(OC2OC(C)CC(N(C)C)C2O)C(C)(O)CC(C)CN(C)C(C)C(O)C1(C)O (stereo unspecified) [Azithromycin]	109
O=c1cc(-c2ccc(O)cc2)oc2cc(OC3OC(CO)C(O)C(O)C3O)c(C3OC(CO)C(O)C(O)C3O)c(O)c12 (stereo unspecified) [Saponarin]	89.5
